# Where “and” joins values, the source holds several entries; their conditions need not be identical. Equal entries are not always repeated. This is part of a sample that, as a whole, favours compounds with a hit. Of some 79,000 tested, about 15% had one in any assay. Some structures have more than one record in an assay (separate samples or runs), and their calls can disagree. Calls of active or inactive are those of the source. Rule as the data show it: active = growth inhibition above about 70%; inactive = the rest.
# Test: NCI Yeast Anticancer Drug Screen. Data for the bub3 strain (AID 167)
# Conditions: S. cerevisiae bub3 mutant strain, at 50.0 µM, stronger effect = higher value
# How it was run: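 In this screen, a yeast mutant lacking normal mitotic checkpoint function is challenged with compound. Relative growth versus vehicle gives the inhibition value.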
row,Structure (SMILES),growth inhibition
1,C1CC[N-]CC1.CC(=N\O)/C(C)=N/O.CC(=N\O)/C(C)=N/O.[CH2-]c1ccccc1.[Co+2],16.4% (inactive)
2,C[Si](C)(C)C#CC#C[Si](C)(C)C.[Ni].[Ni].[Ni].[Ni].[c-]1[c-][c-][cH-][c-]1.[c-]1[c-][c-][cH-][c-]1.[c-]1[c-][c-][cH-][c-]1.[c-]1[c-][c-][cH-][c-]1,-2.85% (inactive)
3,CC(NC1=NCCO1)c1ccccc1Cl (stereo not given),-12.9% (inactive)
4,O=C(CN1CCCCC1)c1ccc(Br)cc1,-12.4% (inactive)
5,COC(=O)C1=C(N2CCCC2)C2c3ccccc3SC12C(=O)OC (stereo not given),14.2% (inactive)
6,CC(=O)O[C@H]1CCC2[C@@H]3CC[C@]4(C)CC(=O)C=C[C@]4(C)C3CC[C@@]21C (stereo not given in full),87.1% (active)
7,Nc1cc(C(=O)O)ccc1O.[Cl][Sn][Cl],-1.65% (inactive)
8,Cc1ccc(NC2=NCCS2)cc1Cl,10.2% (inactive)
9,[N-]=[N+]=C1CNC(=O)NC1=O,-0.15% (inactive)
10,CN(C)C(=O)C1(c2ccccc2)CCNCC1,1.2% (inactive)
11,CC(=O)[O][Pb]([CH3])([CH3])[CH3],-55.5% (inactive)
12,CN(Cc1cnc2nc(N)nc(N)c2n1)c1ccc(C(=O)NC(CCC(=O)NCC(P(=O)(O)O)P(=O)(O)O)C(=O)O)cc1 (stereo not given),-15.8% (inactive)
13,O=C1NC(=O)C(CC(C(=O)C(=O)Nc2ccccc2Cl)C(=O)c2ccc3ccccc3c2)C(=O)N1 (stereo not given),2.4% (inactive)
14,O=C1CCCC2C3CC(CN12)C1CCCCN1C3 (stereo not given),-11.8% (inactive) and 26.9% (inactive)
15,CCCCCCCCCCNP(=S)(NCCCCCCCCCC)c1ccccc1,-14.8% (inactive)
16,CC(C)(C)c1cc(O)ccc1O,-25.7% (inactive)
17,Cc1ccc(S(=O)(=O)F)cc1,-1.3% (inactive)
18,CC(O)C[As](=O)(O)c1ccccc1Cl (stereo not given),14.4% (inactive)
19,CN1CCCC2(CCCc3ccccc32)C1 (stereo not given),-13.3% (inactive)
20,SCc1c(Cl)c(Cl)c(Cl)c(Cl)c1Cl.[Hg],3.45% (inactive)

row,Structure (SMILES),growth inhibition
1,CC[C@@]1(O)C(=O)OCc2c1cc1n(c2=O)Cc2c-1nc1ccccc1c2C=Nc1ccc(N[C@@H]2c3cc4c(cc3[C@@H](c3cc(OC)c(O)c(OC)c3)[C@H]3C(=O)OC[C@@H]32)OCO4)cc1,50.3% (inactive) and 83.3% (active)
2,CCC1CN2CCC3(C(=O)Nc4ccccc43)C2CC1/C(=C/OC)C(=O)OC (stereo not given),13.7% (inactive)
3,N#CC1(c2ccccc2)CCCC1,-4.05% (inactive)
4,CCCCCCCCCCCCCCC(O)C1CCC(C(O)CCC(O)CCCCCC(O)CC2=CC(C)OC2=O)O1 (stereo not given),-25.4% (inactive)
5,O=C1C=C2c3ccccc3CC(C(=O)O)C2CC1 (stereo not given),2.3% (inactive)
6,CCOP(=S)(OCC)N(C)C(=O)Oc1cccc(C(C)C)c1,-20.4% (inactive)
7,CCOC(OCC)c1ccccc1,6.6% (inactive)
8,CN1CCC2(CC1)c1ccccc1-c1ccccc12,-12.7% (inactive)
9,COc1ccc2c(c1)-c1c(ccc(OC)c1OC(=O)C(=O)c1ccccc1)CC(Cl)N(C)CC2.[O]=[Cr](=[O])([OH])[OH] (stereo not given),-1.3% (inactive)
10,NC(Cc1ccc(N(CCCl)Cc2ccccc2)cc1)C(=O)O (stereo not given),-29.2% (inactive)
11,NC(=O)C(F)(F)Cl,-28.8% (inactive)
12,COP(=O)(NC(=O)OC(C)C)OC,-15.4% (inactive)
13,c1ccc(C[P+]2(c3ccccc3)CCCCC2)cc1,-4.95% (inactive)
14,CCS(=O)(=O)CCN1C(=O)CN=C(c2ccccc2F)c2cc(Cl)ccc21,-0.7% (inactive)
15,N/C(=N\N=C\c1ccccc1O)N[N+](=O)[O-],-19.2% (inactive)
16,CCCCCCCCCCOC(=O)CC(C)=O.CCCCCCCCCCOC(=O)CC(C)=O.[Ni+2],2.3% (inactive)
17,CCOP(=O)(CCC[N+](=O)[O-])OCC,1.35% (inactive)
18,COc1ccc2nc3cc(Cl)ccc3c(NCCCSCCCl)c2n1,71.3% (active)
19,CN(C)CCC(C)(C#N)c1ccccc1 (stereo not given),13.9% (inactive)
20,CC1CC2OC(=O)C(CN3CC3)C2CC2(C)C(O)CC(O)C12 (stereo not given),10.3% (inactive)

# — PubChem BioAssay (NCI)
